As usually defined, the residual activity is the signal under treatment as a percentage of the control signal.

Experiment [1] addresses T1, Ephrin type-B receptor 4 (Homo sapiens) (UniProt P54760).
T1 sequence (whole entry): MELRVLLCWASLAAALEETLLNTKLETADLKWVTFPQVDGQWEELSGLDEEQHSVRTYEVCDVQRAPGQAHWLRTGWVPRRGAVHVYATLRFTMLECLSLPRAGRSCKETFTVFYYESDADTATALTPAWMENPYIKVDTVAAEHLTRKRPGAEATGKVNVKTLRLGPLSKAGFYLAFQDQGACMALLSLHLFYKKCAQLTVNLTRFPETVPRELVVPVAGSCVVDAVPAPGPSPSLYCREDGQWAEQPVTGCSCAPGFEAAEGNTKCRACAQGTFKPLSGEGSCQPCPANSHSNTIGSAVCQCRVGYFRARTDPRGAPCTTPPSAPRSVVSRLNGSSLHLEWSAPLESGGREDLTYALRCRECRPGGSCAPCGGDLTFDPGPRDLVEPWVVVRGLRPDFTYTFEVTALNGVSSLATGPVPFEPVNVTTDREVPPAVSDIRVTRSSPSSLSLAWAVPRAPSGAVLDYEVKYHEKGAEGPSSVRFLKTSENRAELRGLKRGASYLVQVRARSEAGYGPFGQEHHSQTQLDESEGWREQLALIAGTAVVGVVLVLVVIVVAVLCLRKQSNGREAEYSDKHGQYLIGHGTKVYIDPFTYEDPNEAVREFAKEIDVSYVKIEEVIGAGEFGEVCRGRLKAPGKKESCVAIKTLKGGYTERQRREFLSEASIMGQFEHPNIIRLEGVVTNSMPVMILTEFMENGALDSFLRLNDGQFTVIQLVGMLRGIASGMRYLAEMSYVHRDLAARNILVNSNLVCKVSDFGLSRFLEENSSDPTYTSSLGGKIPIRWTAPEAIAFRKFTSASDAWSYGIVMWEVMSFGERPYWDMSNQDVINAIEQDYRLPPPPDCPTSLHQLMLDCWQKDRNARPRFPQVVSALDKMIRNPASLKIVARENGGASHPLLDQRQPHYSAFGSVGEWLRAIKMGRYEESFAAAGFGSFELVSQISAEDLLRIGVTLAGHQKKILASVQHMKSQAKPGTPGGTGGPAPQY
The note with it: at 1 µM.

The target of experiment [2] is T1, Ephrin type-B receptor 4 (Homo sapiens). The conditions noted are these: at 10 µM.
Experiment [3] concerns the target Focal adhesion kinase 1 (Homo sapiens) (UniProt Q05397). The conditions noted are these: at 1 µM.
The target of experiment [4] is T2, Ephrin type-B receptor 3 (Homo sapiens) (UniProt P54753).
T2 sequence (whole entry): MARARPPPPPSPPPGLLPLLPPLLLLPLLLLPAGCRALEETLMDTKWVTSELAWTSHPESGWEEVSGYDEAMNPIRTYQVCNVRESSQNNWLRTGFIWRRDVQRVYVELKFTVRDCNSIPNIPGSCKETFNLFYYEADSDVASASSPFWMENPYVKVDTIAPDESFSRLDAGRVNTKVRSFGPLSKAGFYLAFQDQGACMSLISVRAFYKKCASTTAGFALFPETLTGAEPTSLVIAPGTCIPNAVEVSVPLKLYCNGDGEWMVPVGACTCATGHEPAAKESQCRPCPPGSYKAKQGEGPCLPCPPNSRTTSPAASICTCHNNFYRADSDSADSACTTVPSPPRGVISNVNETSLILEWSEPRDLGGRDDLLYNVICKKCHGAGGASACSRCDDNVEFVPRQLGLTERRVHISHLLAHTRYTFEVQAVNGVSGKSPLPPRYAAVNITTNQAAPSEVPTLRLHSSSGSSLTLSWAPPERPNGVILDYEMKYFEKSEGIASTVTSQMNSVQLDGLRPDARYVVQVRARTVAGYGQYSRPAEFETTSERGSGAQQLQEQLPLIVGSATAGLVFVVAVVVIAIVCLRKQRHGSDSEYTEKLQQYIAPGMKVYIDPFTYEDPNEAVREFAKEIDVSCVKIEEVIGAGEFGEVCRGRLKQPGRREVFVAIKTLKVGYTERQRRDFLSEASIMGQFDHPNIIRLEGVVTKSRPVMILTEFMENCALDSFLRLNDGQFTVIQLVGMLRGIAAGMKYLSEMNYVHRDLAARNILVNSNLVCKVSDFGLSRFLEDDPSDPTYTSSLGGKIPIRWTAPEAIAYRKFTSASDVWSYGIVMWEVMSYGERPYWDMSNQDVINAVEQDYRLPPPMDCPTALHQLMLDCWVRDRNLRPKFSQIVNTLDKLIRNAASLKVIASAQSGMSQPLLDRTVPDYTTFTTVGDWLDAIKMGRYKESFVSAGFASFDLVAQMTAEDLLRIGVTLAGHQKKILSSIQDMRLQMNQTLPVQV
The note with it: at 1 µM.

For experiment [5], the target named is T2, Ephrin type-B receptor 3 (Homo sapiens). The note with it: at 10 µM.
The target of experiment [6] is T3, Ephrin type-B receptor 2 (Homo sapiens) (UniProt P29323).
T3 sequence (whole entry): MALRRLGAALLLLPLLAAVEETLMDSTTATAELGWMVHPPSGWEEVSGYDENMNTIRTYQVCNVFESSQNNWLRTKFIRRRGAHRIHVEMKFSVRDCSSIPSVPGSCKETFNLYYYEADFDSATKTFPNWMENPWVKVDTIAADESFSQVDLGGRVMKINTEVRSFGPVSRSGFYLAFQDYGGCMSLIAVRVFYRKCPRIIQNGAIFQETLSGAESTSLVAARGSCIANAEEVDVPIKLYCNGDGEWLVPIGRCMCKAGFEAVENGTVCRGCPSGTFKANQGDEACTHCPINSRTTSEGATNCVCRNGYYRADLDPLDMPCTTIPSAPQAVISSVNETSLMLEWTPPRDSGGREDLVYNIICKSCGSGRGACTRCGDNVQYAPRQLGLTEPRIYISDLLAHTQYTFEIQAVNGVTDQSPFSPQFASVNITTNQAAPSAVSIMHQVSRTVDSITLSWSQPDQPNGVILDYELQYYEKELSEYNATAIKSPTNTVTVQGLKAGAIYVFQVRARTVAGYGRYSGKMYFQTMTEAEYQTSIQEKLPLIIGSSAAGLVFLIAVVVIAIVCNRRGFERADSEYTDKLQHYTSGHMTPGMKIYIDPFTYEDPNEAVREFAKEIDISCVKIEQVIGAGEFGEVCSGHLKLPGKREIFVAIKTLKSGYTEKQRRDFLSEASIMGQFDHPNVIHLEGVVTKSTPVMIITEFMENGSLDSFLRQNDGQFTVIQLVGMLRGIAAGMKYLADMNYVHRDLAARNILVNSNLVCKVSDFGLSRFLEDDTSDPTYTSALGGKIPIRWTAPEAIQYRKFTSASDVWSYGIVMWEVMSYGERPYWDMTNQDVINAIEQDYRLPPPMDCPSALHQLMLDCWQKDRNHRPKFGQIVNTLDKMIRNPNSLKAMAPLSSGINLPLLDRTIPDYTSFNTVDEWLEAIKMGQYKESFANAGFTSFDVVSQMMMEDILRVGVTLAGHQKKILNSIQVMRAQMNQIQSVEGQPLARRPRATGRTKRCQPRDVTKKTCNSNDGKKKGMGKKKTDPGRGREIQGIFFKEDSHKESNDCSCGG
The conditions noted are these: at 10 µM.

For experiment [7], the target named is T4, Ephrin type-B receptor 1 (Homo sapiens) (UniProt P54762).
T4 sequence (whole entry): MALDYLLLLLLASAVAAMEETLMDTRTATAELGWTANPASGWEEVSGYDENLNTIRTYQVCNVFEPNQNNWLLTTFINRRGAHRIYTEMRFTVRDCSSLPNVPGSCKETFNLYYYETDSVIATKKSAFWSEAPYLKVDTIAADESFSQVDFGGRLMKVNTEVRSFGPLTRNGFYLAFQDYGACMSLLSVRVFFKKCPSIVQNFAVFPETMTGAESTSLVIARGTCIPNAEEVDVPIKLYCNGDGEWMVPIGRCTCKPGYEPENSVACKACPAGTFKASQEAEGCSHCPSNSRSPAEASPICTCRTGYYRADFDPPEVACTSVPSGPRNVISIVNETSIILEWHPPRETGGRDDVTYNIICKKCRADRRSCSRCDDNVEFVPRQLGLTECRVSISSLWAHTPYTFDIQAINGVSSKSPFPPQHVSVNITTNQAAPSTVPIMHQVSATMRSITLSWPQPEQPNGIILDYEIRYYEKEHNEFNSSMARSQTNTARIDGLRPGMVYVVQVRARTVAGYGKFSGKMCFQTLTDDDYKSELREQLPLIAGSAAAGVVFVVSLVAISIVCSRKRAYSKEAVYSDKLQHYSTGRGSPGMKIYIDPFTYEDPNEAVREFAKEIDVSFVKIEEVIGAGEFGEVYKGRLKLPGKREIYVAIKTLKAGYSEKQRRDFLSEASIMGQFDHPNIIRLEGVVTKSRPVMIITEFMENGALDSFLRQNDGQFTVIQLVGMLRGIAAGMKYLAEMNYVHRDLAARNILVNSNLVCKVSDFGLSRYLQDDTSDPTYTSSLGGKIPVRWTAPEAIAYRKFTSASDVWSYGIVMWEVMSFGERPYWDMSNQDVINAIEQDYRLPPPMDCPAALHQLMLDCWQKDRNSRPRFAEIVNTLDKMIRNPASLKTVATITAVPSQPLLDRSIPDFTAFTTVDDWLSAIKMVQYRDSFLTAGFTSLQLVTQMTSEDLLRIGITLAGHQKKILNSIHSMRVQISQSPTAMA
The note with it: at 10 µM.

The target in experiment [8] is Receptor tyrosine-protein kinase erbB-4 (Homo sapiens) (UniProt Q15303). The conditions noted are these: at 1 µM.
Receptor tyrosine-protein kinase erbB-4 (Homo sapiens), sequence (Q15303 whole entry): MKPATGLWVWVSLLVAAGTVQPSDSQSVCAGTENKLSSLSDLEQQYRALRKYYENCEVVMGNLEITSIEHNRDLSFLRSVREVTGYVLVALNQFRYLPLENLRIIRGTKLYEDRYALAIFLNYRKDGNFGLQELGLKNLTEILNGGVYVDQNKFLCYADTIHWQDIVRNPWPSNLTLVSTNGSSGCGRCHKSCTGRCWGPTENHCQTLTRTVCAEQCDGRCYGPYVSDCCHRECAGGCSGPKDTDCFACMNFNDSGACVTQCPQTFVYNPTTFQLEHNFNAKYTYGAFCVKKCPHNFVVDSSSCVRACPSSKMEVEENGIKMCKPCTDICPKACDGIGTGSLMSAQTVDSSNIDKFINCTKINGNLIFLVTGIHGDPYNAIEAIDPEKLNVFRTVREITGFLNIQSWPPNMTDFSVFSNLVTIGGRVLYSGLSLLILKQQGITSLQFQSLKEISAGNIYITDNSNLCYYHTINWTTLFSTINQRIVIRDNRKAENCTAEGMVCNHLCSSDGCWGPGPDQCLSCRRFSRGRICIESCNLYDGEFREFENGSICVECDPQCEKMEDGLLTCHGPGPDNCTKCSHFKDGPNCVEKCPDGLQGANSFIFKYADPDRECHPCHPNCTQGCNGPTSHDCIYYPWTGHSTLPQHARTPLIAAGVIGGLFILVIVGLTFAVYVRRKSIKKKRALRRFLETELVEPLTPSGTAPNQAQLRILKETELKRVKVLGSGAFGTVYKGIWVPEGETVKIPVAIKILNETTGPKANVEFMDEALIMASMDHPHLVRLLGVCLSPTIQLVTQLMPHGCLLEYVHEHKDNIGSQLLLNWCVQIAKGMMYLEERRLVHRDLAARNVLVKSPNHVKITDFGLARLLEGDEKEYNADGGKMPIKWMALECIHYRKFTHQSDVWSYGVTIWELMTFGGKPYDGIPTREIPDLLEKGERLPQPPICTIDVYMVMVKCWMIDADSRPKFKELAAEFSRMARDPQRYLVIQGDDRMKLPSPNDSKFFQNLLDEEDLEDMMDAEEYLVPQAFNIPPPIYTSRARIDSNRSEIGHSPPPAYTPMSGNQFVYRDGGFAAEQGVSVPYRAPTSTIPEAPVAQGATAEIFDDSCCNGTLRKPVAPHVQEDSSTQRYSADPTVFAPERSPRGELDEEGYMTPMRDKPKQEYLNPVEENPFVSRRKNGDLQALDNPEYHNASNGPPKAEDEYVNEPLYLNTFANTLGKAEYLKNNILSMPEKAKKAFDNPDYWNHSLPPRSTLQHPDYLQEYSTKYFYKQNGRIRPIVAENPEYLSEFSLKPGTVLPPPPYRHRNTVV
Experiment [9] shares this target. The note with it: at 10 µM.
Experiment [10] deals with T3, Ephrin type-B receptor 2 (Homo sapiens). The conditions noted are these: at 1 µM.

Focal adhesion kinase 1 (Homo sapiens), sequence (Q05397 2-1052 limits assumed): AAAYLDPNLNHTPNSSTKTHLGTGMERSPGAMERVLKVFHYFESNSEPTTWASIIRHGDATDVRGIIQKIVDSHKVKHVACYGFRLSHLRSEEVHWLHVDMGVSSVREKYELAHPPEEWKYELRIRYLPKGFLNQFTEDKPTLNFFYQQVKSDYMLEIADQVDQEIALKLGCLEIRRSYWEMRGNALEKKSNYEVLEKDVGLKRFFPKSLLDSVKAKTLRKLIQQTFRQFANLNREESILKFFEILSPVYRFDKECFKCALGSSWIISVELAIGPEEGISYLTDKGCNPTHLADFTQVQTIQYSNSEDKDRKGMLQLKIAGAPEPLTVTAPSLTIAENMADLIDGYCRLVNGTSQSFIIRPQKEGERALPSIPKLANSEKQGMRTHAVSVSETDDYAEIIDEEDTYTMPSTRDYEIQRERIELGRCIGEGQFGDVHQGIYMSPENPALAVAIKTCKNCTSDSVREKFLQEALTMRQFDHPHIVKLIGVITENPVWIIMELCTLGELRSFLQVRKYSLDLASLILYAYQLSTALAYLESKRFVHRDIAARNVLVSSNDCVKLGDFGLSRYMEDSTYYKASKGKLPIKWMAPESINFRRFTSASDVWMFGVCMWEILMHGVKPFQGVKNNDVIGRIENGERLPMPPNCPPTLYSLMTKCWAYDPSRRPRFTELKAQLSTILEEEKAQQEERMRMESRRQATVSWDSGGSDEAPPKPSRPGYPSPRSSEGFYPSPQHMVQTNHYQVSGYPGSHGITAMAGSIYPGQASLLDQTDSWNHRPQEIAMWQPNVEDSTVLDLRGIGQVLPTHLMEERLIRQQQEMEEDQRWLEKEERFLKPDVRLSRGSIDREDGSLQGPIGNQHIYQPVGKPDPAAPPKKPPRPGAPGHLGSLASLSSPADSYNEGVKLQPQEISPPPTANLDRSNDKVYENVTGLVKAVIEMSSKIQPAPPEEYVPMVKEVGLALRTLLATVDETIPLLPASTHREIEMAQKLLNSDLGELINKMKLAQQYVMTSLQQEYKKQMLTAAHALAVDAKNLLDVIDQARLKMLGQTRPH

On to `COc1ccc(-c2cnc3c(-c4ccsc4)cnn3c2)cc1`, for which the residual activity was found to be 123% in [1], 122% in experiment [2] and 141% in experiment [3].

Consider `Oc1cccc(-c2nc(N3CCOCC3)c3oc4ncccc4c3n2)c1`, for which the residual activity in [4] is 116% (inactive); in [5] it was 123%; in experiment [3], 144%.

As to `CN([C@@H](Cc1ccc(OS(=O)(=O)c2cccc3cnccc23)cc1)C(=O)N1CCN(c2ccccc2)CC1)S(=O)(=O)c1cccc2cnccc12`, the residual activity in experiment [6] is 131%; in [4], 116% (inactive); in experiment [3] it was 119%.

In the case of `O=c1cc(N2CCOCC2)oc2c1ccc1ccccc12`, the residual activity in [7] was found to be 89%; in experiment [1] it was 101%; in experiment [2] it was 108%; in experiment [8], 106%; in experiment [9], 92%; in experiment [3], 132%.

Regarding `CC(C)N(CCC(=O)c1ccc2ccccc2c1)Cc1ccccc1`, in experiment [9], the residual activity came out at 78%.

Take `O=C1NC(=O)C(c2cn(CCCO)c3ncccc23)=C1c1cnccn1`: the residual activity in experiment [4] is 94% (inactive); in experiment [5] it was 99%; in experiment [1], 92%; in [2], 98%.

As to `CC(C)(C)c1nc2c3ccc(F)cc3c3c(=O)[nH]ccc3c2[nH]1`, the residual activity in experiment [7] worked out at 99%; in experiment [3], 51%.

`O=C1NC(=O)C(c2cn(CCCn3ccnc3)c3ccccc23)=C1Nc1ccccc1`: the residual activity in experiment [10] is 115%; in experiment [6], 122%; in experiment [4], 114% (inactive); in experiment [5] it was 148%; in experiment [1] it was 109%; in experiment [2], 119%. Also, the residual activity stood at 70% in experiment [8], 13% in experiment [9] and 119% in experiment [3].

For the molecule `Cc1cc(C)c(/C=C2\C(=O)Nc3ccccc32)[nH]1`, the residual activity in [3] was found to be 52%.

As for `NC(=O)c1cccc(-c2cc(Nc3ccc(OC(F)(F)F)cc3)ncn2)c1`, the residual activity in [3] came out at 147%.

As to `COc1ccc(Cl)cc1NC(=O)Nc1cc(C)nc2ccccc12`, the residual activity is 68% in experiment [7]; 96% in experiment [1]; 100% in [2]; 96% in [8]; 80% in [9]; 127% in experiment [3].

In the case of `CSc1nc(-c2ccc(F)cc2)c(-c2ccnc(NC(C)c3ccccc3)c2)[nH]1` (stereo not given), the residual activity in [5] came to 80%; in experiment [1], 99%; in experiment [2], 88%; in experiment [9], 85%.

Take `O=C1NC(=O)C(c2c[nH]c3ccccc23)=C1c1c[nH]c2ccccc12`: the residual activity in experiment [7] came out at 39%; in [2], 82%; in experiment [9], 73%; in [3] it was 122%.

Regarding `Nc1nccc(-c2c(-c3ccc(F)cc3)ncn2C2CCNCC2)n1`, the residual activity stood at 77% in [1], 18% in [2] and 66% in [9].

On to `N#C/C(=C\c1ccc(O)c(O)c1)C(=O)NCc1ccccc1`, for which the residual activity in [5] was 133%; in experiment [1] it was 129%; in experiment [2], 102%; in experiment [3] it was 127%.

In the case of `Nc1ncnc2[nH]nc(Nc3ccc(F)cc3)c12`, the residual activity in experiment [6] was 9%; in [4] it was 123% (inactive); in experiment [5], 107%; in [1], 42%; in experiment [2], 6%; in experiment [8], 18%. Also, the values for the residual activity in [9] and in [3] were 11% and 109%, respectively.

On to `CCN1/C(=C/C(C)=O)Sc2ccc(OC)cc21`, for which the residual activity in experiment [8] is 75%; in experiment [9], 69%.

On to `Nc1n[nH]c2nc3ccccc3nc12`, for which the residual activity amounted to 97% in [1], 77% in experiment [2], 87% in experiment [9] and 97% in experiment [3].

For the molecule `CC(C)[C@H](CO)Nc1nc(Nc2cc(N)cc(Cl)c2)c2ncn(C(C)C)c2n1`, the residual activity in experiment [10] was 92%; in experiment [6] it was 7%; in experiment [4], 92% (inactive); in experiment [5] it was 116%; in experiment [1], 57%; in [2] it was 6%. The residual activity came out at 84% in experiment [9] and 42% in experiment [3].

For `Nc1ncnc2c1cnn2-c1ccccc1`, the figures for the residual activity in experiment [1], in experiment [2] and in experiment [3] were 95%, 102% and 137%, respectively.

Consider `O=S(=O)(NCCNC/C=C/c1ccc(Br)cc1)c1cccc2cnccc12`, for which the residual activity in [9] worked out at 74%.

With `Cn1sc(=O)n(Cc2ccccc2)c1=O`, the residual activity amounted to 87% in experiment [1]; 80% in experiment [2]; 87% in experiment [8]; 98% in experiment [9]; 95% in experiment [3].

The values are drawn from ChEMBL document CHEMBL2218924, “A broad activity screen in support of a chemogenomic map for kinase signalling research and drug discovery” (Biochem J, 2013).
